Screening results: PubChem BioAssay, The Scripps Research Institute Molecular Screening Center
TEAD-YAP block – TEAD-YAP interaction inhibition | HEK-TIYL cells, TEAD-Gal4/YAP UAS-luciferase luminescence | inhibition, % at 9.12 µM | actives 1.4% (n = 640,000) | AID 1259422; in the data active = inhibition above about 32%;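 note: 0% = median of test compound wells and 100% = reference inhibitor wells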
MITF inh – blocks human microphthalmia-associated transcription factor; inhibition, % at 2.6 µM; O75030; AlphaScreen MITF homodimerization, bead proximity signal; actives 0.91% (n = 650,000); in the data active = inhibition above about 50%;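 note: 0% = vehicle wells with protein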
Target sequence (O75030 whole entry, looked up): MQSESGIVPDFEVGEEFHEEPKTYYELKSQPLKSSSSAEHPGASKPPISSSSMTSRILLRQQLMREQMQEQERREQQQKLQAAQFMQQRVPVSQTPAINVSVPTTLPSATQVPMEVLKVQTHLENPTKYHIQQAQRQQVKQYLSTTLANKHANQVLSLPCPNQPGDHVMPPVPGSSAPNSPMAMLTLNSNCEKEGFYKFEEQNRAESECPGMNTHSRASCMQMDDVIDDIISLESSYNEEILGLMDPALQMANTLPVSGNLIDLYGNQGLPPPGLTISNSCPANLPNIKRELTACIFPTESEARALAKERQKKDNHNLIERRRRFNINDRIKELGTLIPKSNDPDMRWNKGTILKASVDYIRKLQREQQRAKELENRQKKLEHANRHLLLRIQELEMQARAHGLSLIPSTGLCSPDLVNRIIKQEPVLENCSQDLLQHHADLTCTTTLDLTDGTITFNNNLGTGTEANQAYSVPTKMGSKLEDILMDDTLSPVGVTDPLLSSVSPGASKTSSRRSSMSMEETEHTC
FBW7 act – human FBW7 E3 ligase activation, primary screen; AlphaScreen FBW7–phospho-cyclin E peptide binding, activator screen; normalized activity (activation), % at 26.1 µM; actives 0.13% (n = 650,000); AID 1259310; in the data active = normalized activity above about 1.9%;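 note: purified mutant Fbw7 with reduced substrate affinity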
GPR151 ag – activates the human receptor GPR151; Q8TDV0; PathHunter beta-arrestin GPR151 cells, luminescence; activation, % at 11.2 µM; actives 1% (n = 650,000); AID 1508602; in the data active = activation above about 4.9%;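 note: 0% = median of compound wells and 100% = cells with positive control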
* marks the source's active call; other numbers are inactive results. In the library only some 3.4% were active in any assay of this set; here they are far more common.

SMILES	TEAD-YAP block	MITF inh	FBW7 act	GPR151 ag
Cc1ccc(NC(=O)c2c(NC(=O)c3ccc(Br)cc3)sc3c2CCCC3)c(C)c1	0.5	8.7	2.1*	2.1
COc1cc2nc(Nc3nc4ccccc4n3C)nc(NC3CC3)c2cc1OC	10.9	18.9	3.6*	-1.2
O=C(Nc1ccc(N2CCOCC2)cc1)c1ccco1	62.4*	9.4	0.1	-4.8
O=C(CSc1nnnn1-c1ccc2c(c1)OCO2)c1ccccc1F	1.9	3.4	-0.1	1.7
COc1ccc(-n2nnnc2SCc2ccc(Cl)cc2)cc1	53.0*	13.9	0.3	-1.0
CCOc1ccc2sc(C=NCc3ccncc3)c(O)c2c1	3.4	2.9	-0.2	0.0
c1ccc(Nc2nc(NCCN3CCOCC3)c3ncn(-c4ccsc4)c3n2)cc1	54.6*	-0.5	-0.1	0.6
N#Cc1ccccc1Nc1cc(NC(=O)Cc2ccc([N+](=O)[O-])cc2)ncc1C(F)(F)F	39.9*	14.8	-0.1	-1.6
Cc1ccc(NC2SC(=O)N(Cc3ccccc3)C2=O)cc1 (centres undefined)	9.7	-3.5	0.1	1.1
Clc1ccc(COc2ccccc2C2N(c3ccccc3)N=C(c3ccccc3)N2c2ccccc2)cc1 (centres undefined)	85.1*	19.7	0.4	0.0
Cc1ccc(-c2csc(NC(=O)C3C4CCC(C4)C3C(=O)O)n2)cc1 (centres undefined)	-17.5	1.4	-0.1	-0.1
O=C(N/N=C/c1cc(I)ccc1O)c1ccccc1O	67.0*	-10.5	-0.3	0.5
c1ccc(NNC2=Nc3ccccc3CCC2)cc1	35.7*	2.7	-0.1	-0.2
COc1ccc(S(=O)(=O)Nc2cc3c4c(oc3cc2C)CCCC4=O)cc1	54.8*	0.8	0.0	0.9
COc1cccc(OC)c1C(=O)Nc1c(C)n(C)n(-c2ccccc2)c1=O	2.3	-5.1	0.0	2.1
COC(=O)c1c(C)oc2ccc(NS(=O)(=O)c3ccc(Cl)cc3)cc12	15.8	-4.9	0.1	0.4
CC1=NN(c2ccccc2)C(=O)C1N=Nc1cccc(O)c1 (centres undefined)	48.7*	26.4	-0.7	-0.9
CCOc1ccc(-c2cc(=O)c3cc(O)ccc3o2)cc1	47.0*	8.4	-0.2	-1.4
CCN1/C(=C/C(=C/c2sc3ccc(Cl)cc3[n+]2CC)C2CC2)Sc2ccc(Cl)cc21	30.3	36.6	-0.2	-1.7
CCC(C(=O)NC(C)(C)C)N(C(=O)Cn1nnc(-c2ccc(C)o2)n1)c1ccccc1C (centres undefined)	-1.4	-2.6	-0.1	-0.2
CCOCCCNC(=O)c1ccc2c(c1)N=C(C)c1cc(C)ccc1S2	68.3*	2.8	0.4	-0.5
Cc1ccc(C)c(NC(=O)C2CC3c4ccccc4C2c2ccccc23)c1 (centres undefined)	1.4	0.7	2.0*	-0.9
CN(C)CCNc1ccn2ncc(-c3ccc4c(c3)OCO4)c2n1	-3.5	-1.1	2.0*	-1.1
c1ccc(CN2CCN(C3CCN(Cc4cccnc4)CC3)CC2)cc1	0.3	38.2	-0.1	2.7
O=C(CCN1CCc2ccccc2C1)c1ccc2c(c1)OCCO2	10.3	0.3	-0.1	0.3
SMILES	TEAD-YAP block	MITF inh	FBW7 act	GPR151 ag
COc1ccc(-c2cncc3ccc(C(=O)N[C@H](C)c4ccccc4)nc23)cc1	60.9*	14.7	0.5	1.5
CCOC(=O)c1cnc2c(OC)cccc2c1Nc1cc(OC)c(OC)c(OC)c1	55.9*	1.7	0.0	0.2
COC(=O)CCn1c(-c2ccccc2)cn2c3c(=O)n(C)c(=O)n(C)c3nc12	9.7	-0.2	0.0	-0.7
COc1ccc(C(NC(C)=O)c2c(OC(C)=O)ccc3ccccc23)cc1 (centres undefined)	62.4*	15.4	0.8	-0.4
CCCCN(CC)C(=O)CSc1nc2c(sc(=S)n2-c2ccc(CC)cc2)c(=O)n1-c1ccccc1C	17.7	5.0	0.0	-0.6
CCOC(=O)/C(C#N)=C\c1ccc(OCC)cc1	-2.5	-10.6	0.1	2.5
Cc1csc(-c2cnc3ccc(NCc4ccccn4)nn23)c1	40.5*	12.5	-0.3	0.8
CO/N=C(/C(=O)N[C@@H]1C(=O)N2C(C(=O)O)=C(COC(C)=O)CS[C@H]12)c1csc(N)n1	2.3	22.9	-0.1	-0.3
COc1ccc(O)c(/C=N/NC(=S)Nc2cccnc2)c1	-11.3	91.2*	-0.5	-1.8
Cc1ccc(C)c(/C=N/Nc2nc(C)cc(=O)[nH]2)c1	-4.4	5.8	0.2	0.0
COc1cccc(Cn2c(=O)n(CCCCC(=O)NCc3ccco3)c(=O)c3ccccc32)c1	48.1*	2.6	-0.3	-1.0
COc1ccc(C2C3=C(CC(C)(C)CC3=O)Nc3nc(-c4ccccc4)nn32)cc1OC (centres undefined)	-7.6	-3.8	0.0	-0.3
CCc1nnc(NC(=O)c2ccccc2[N+](=O)[O-])s1	-4.9	2.3	0.0	1.0
CN(C)c1ccc(C(=O)c2ccc(N(C)C)c3ccccc23)cc1	49.9*	0.9	-0.1	1.2
O=C(CCC(=O)N/N=C/c1ccc(O)cc1O)N/N=C\c1ccc(O)cc1O	5.6	25.5	-0.6	0.8
CC(C)c1ccc2oc(-c3ccc(NC(=O)COc4ccccc4)cc3)nc2c1	68.7*	-2.6	0.0	-0.9
O=C(NCc1ccc(Cl)cc1)c1ccc2c(=O)n(-c3ccc(F)cc3)c(=S)[nH]c2c1	-11.6	10.3	0.0	-1.2
COc1ccc(OC)c(-n2c(CNC(=O)c3ccc(OC)c(OC)c3)nnc2SCC(=O)N2CCc3ccccc32)c1	9.9	16.0	0.4	-0.2
CSc1nc(N)nc(SCC(=O)Nc2ccc(C)cc2)c1C#N	-1.2	3.8	0.2	-0.1
Nc1c(C(=O)c2ccccc2)sc2nc3c(c(-c4cccs4)c12)CCCC3	-10.1	22.5	1.0	-1.7
CCOc1ccc(-n2c(=O)c3sccc3n(CC(=O)N(CC)CC)c2=O)cc1	1.8	0.7	-0.1	-0.5
O=CNc1cccc2c1sc1nc[nH]c(=O)c12	53.5*	8.4	0.5	1.6
CCn1c(C)nc2cc(-c3nc4n(n3)Cc3ccccc3-4)ccc21	102.7*	-12.0	-0.2	-12.4
CCC(=O)Nc1sc2c(c1-c1nc3ccccc3s1)CCN(CC)C2	54.3*	6.3	0.4	2.5
COC(=O)c1c(C)oc2cc(C)c(NS(=O)(=O)c3ccc(Br)cc3)cc12	34.1*	1.7	0.0	-0.4
SMILES	TEAD-YAP block	MITF inh	FBW7 act	GPR151 ag
Cn1ccnc1SCCNc1nncc(-c2cccc(Cl)c2)n1	-0.1	3.5	-0.1	-0.5
CCOC(=O)c1cc(-c2ccc(N(CC)CC)cc2)no1	-57.8	11.2	5.3*	-0.3
COC(=O)C1=C(C)Nc2nnnn2C1c1cc(OC)c(OC)c(OC)c1 (centres undefined)	50.9*	6.3	0.0	0.6
Cc1ccc(C(=O)N/N=C/c2c(O)ccc3ccccc23)cn1	80.2*	55.2*	-0.1	-0.7
C/C(=N/N1CCN(C)CC1)c1c(C(F)(F)F)[nH]n(-c2nc3ccccc3s2)c1=O	49.2*	8.0	0.0	-8.0
CC(=O)NC1=NN(C(C)=O)C(C)(c2ccc(OC(C)=O)cc2)S1 (centres undefined)	66.0*	8.6	0.3	0.9
C#CCN(CC#C)c1ccc(Cl)cc1	0.7	-4.8	-0.1	0.4
CCN(CC)S(=O)(=O)c1ccc(-c2nnc(SCC(=O)NC(C)(C)C)o2)cc1	-6.6	-8.3	-0.1	0.5
COc1ccc(OC)c(C2NC(=O)c3[nH]nc(-c4ccc(C)cc4)c32)c1 (centres undefined)	61.8*	7.8	0.1	1.5
CN(CC(=O)Nc1cccc(F)c1)CC(=O)Nc1ccccc1-c1ccccc1	2.5	-1.5	-0.1	-0.5
